In the first test the target is ICAM4. The test can be described thus: pooled miR-30 sensor sort-seq; sequence = guide strand. The settings on record: shRNA.
The sequence TTTTTCTCGCTCAGCCGGCATA displayed a sensor-assay potency score (higher = more potent) of -1.31.

TAGCTAGGCACTTGCATAGGTA returned a sensor-assay potency score (higher = more potent) of -0.927.

TATTCCTCTTTTTCTCGCTCAG registered a sensor-assay potency score (higher = more potent) of -0.694.

Turning to TTCATAGCTAGGCACTTGCATA, the sensor-assay potency score (higher = more potent) was -1.17.

Regarding TCGTAGGTCAAGGTCACGTTGG, the sensor-assay potency score (higher = more potent) was -0.884.

A further test addresses ICOS. Described as above. The settings on record: shRNA.
Regarding TTGTGAATTATTATTCATCTTG, the sensor-assay potency score (higher = more potent) is -0.481.

TTTTGTCTTAGTGAGATCGCAG gave a sensor-assay potency score (higher = more potent) of -0.217.

Take TAAACATCTCATAATTGGCAGA: the sensor-assay potency score (higher = more potent) is -0.689.

TAAACTACAACATAATCCCAGT displayed a sensor-assay potency score (higher = more potent) of -0.438.

TTGTGAAATATAAACATCTCAT: the sensor-assay potency score (higher = more potent) is -0.925.

On to TTTAAGAATCTTTCTAGCCAAA, for which the sensor-assay potency score (higher = more potent) is -1.13.

Take TTGTGATTCATAAATATGCAAA: the sensor-assay potency score (higher = more potent) is -1.24.

In turn, TAAAATTTGTACACCTCCGTTG returned a sensor-assay potency score (higher = more potent) of -0.108.

As for TAGTATGATAGTGAAATGCGGA, the sensor-assay potency score (higher = more potent) was -0.711.

For the sequence TTTGTCTTAGTGAGATCGCAGA, the sensor-assay potency score (higher = more potent) is -0.78.

Sequence TACTGTACTGTACACATCCAGC had a sensor-assay potency score (higher = more potent) of -0.859.

TTGACTGATACAGTCATTCTTC gave a sensor-assay potency score (higher = more potent) of 0.168.

(Values after the OligoGym collection.)
Further: reference of the scale not given here.
